According to PubChem BioAssay AID588727 (Southern Research Specialized Biocontainment Screening …, 2011):
About 450 (0.13%) of roughly 350,000 compounds were called active. No rule for the calls is given here. These entries were drawn from the full list. Measured potencies and affinities stand elsewhere. Where a SMILES comes first, the peptide text is derived from it. [ ]: non-standard residue; d: D form.

Assay: inhibitors of VEEV TC-83 cytopathic effect, confirmation, Vero cells (AID 588727)
Settings: VEEV TC-83 cytopathic effect inhibition, at 20 µM
[1] = stronger effect = higher value unless noted
[2] = measured here: 10K pilot screen inhibition, stronger effect = higher value

Q: With `CCn1nnnc1SCC(=O)N1CCOCC1` as the molecule, how does the inhibition [1] read?
A: 0.74% (inactive)

Q: Which inhibition [1] does the source give for `COc1ccc(N2CC(C(=O)N/N=C/c3cc([N+](=O)[O-])ccc3O)CC2=O)cc1` (stereo not drawn) here?
A: 2.03% (inactive)

Q: With `CCC(C)[C@@H]1NC(=O)N(CCCN2CCCC2=O)C1=O` (stereo partly drawn) as the molecule, how does the inhibition [1] read?
A: 2.56% (inactive)

Q: Which inhibition [1] does the source give for `CC[C@H](C)[C@@H]1NC(=O)[C@H]([C@@H](C)CC)NC(=O)[C@@H](CC(C)C)NC(=O)[C@H](Cc2ccccc2)NC(=O)[C@H](Cc2ccccc2)NC(=O)[C@@H]2CCCN2C(=O)[C@@H]2CCCN2C(=O)[C@H](C(C)C)NC(=O)[C@H](CC(C)C)NC1=O` (cyclo(FF[dL]IILVPP)) here?
A: inactive

Q: With `Cc1ccccc1NC(=O)NCCCN1CCN(C)CC1` as the molecule, how does the inhibition [1] read?
A: 0.45% (inactive)

Q: Which inhibition [1] does the source give for `Cc1ccccc1NC(=O)NCCN1CC1` here?
A: inactive

Q: With `CC(NC(=O)c1cccc(S(=O)(=O)N(C)c2ccccc2)c1)c1cccnc1` (stereo not drawn) as the molecule, how does the inhibition [1] read?
A: 1.03% (inactive)

Q: Which inhibition [1] does the source give for `C[N+]1(CCCCSc2ccc(O)cc2)CCCCC1` here?
A: inactive

Q: For `Cc1ccc(NC(=O)CSc2ccc(-c3ccccn3)nn2)cc1`, which inhibition [1] is on record?
A: 0.64% (inactive)

Q: Which inhibition [1] does the source give for `Cc1ccc(-n2c(SCC(=O)Nc3cccc(S(N)(=O)=O)c3)nc3ccccc32)cc1` here?
A: 2.21% (inactive)

Q: For `CC(C)NC(=O)CSc1nc2ccccc2n1-c1ccccc1`, which inhibition [1] is on record?
A: 3.21% (inactive)

Q: Which inhibition [1] does the source give for `CC(C)(C)NC(=O)CSc1nc2ccccc2n1-c1ccccc1` here?
A: 7.16% (inactive)

Q: With `Cc1nnc(SCC(=O)Nc2ncc(Cl)cc2Cl)n1Cc1ccccc1` as the molecule, how does the inhibition [1] read?
A: 1.6% (inactive)

Q: With `O=C(CSc1nnc2ccccn12)Nc1ncc(Cl)cc1Cl` as the molecule, how does the inhibition [1] read?
A: 3.72% (inactive)

Q: For `Cn1nnnc1SCC(=O)Nc1ncc(Cl)cc1Cl`, which inhibition [1] is on record?
A: 2.56% (inactive)

Q: With `CC(C)c1ccc(-c2cc(C(=O)N3N=C(C(F)F)CC3(O)C(F)F)c3ccccc3n2)cc1` (stereo not drawn) as the molecule, how does the inhibition [1] read?
A: inactive

Q: For `O=C1CCC(C(=O)N2CCCCO2)CN1CCc1ccccc1` (stereo not drawn), which inhibition [1] is on record?
A: 2.16% (inactive)

Q: For `COc1ccc(C2CN=NC2C(=O)c2ccccc2)cc1` (stereo not drawn), which inhibition [1] is on record?
A: 0.98% (inactive)

Q: With `Cc1ccc(/C=N/n2c(-c3cccnc3)n[nH]c2=S)o1` as the molecule, how does the inhibition [1] read?
A: 0.4% (inactive)

Q: With `CC(=O)Nc1ccc(S(=O)(=O)NC2=NCN(c3cccc([N+](=O)[O-])c3)CN2)cc1` as the molecule, how does the inhibition [1] read?
A: 0.07% (inactive)

Q: Which inhibition [1] does the source give for `Cc1nn(-c2ccccc2)c2c1C1(C(=O)Nc3ccccc31)N1C(=N2)Sc2ccccc21` (stereo not drawn) here?
A: 1.86% (inactive)

Q: Which inhibition [1] does the source give for `CCCCCc1ccc(-c2nnc(N)s2)cc1` here?
A: 2.86% (inactive)

Q: With `CC1=Nc2cc(C(=O)O)ccc2Sc2c(C)ccc(C)c21` as the molecule, how does the inhibition [1] read?
A: 0.43% (inactive)

Q: For `CC1=Nc2cc(C(=O)N3CCCC3)ccc2Sc2ccc(C)cc21`, which inhibition [1] is on record?
A: 1.14% (inactive)

Q: For `CCOc1ccc(CCNC(=O)CCS(=O)(=O)c2ccc(OC)cc2)cc1OCC`, which inhibition [1] is on record?
A: 0.09% (inactive)

Q: With `O=C(Cn1ncc2c([nH]c3ccccc32)c1=O)NCCc1ccc(Cl)cc1` as the molecule, how does the inhibition [1] read?
A: 1.06% (inactive)

Q: Which inhibition [1] does the source give for `CCN(CC)c1ccc(-n2cc3c(=O)n(C)c(=O)n(C)c3c2)cc1` here?
A: 5.43% (inactive)

Q: With `Cc1ccc(C)c(NC(=O)c2ccc3ccccc3n2)c1` as the molecule, how does the inhibition [1] read?
A: 4.34% (inactive)

Q: Which inhibition [1] does the source give for `CC(=O)OCC(=O)C1(O)CCC2C3CC(C)C4=CC(=O)CCC4(C)C3C(O)CC21C` (stereo not drawn) here?
A: 2.53% (inactive)

Q: Which inhibition [1] does the source give for `CNC(=O)Nc1ccc(C(=O)N/N=C\C23CC[C@@H](O)CC2(O)CC[C@@H]2[C@@H]3CCC3(C)C(C4=CC(=O)OC4)CCC23O)cc1` (stereo partly drawn) here?
A: 3.29% (inactive)

Q: Which inhibition [1] does the source give for `C[C@@H]1O[C@@H](O[C@@H]2C=C3CCC4C(CC[C@]5(C)[C@@H](c6ccc(=O)oc6)CC[C@]45O)[C@@]3(C)CC2)[C@H](O)[C@H](O)[C@H]1O` (stereo partly drawn) here?
A: 23.8% (inactive)

Q: With `CCCOC1(NC(=O)c2ccccc2)C(C)=CC(=O)C=C1C` as the molecule, how does the inhibition [1] read?
A: inactive

Q: With `CC1CC(C)CN(S(=O)(=O)c2ccc(C(=O)N3CCN(c4ccccc4)CC3)cc2)C1` (stereo not drawn) as the molecule, how does the inhibition [1] read?
A: 1.42% (inactive)

Q: For `CCOc1ccc(NS(=O)(=O)c2ccc(C(=O)N(C)CC(=O)Nc3ccc(OC)cc3)cc2)cc1`, which inhibition [1] is on record?
A: 4.36% (inactive)

Q: Which inhibition [1] does the source give for `Cc1ccc(-n2c(SCC(=O)O)nc3sc4c(c3c2=O)CC(C)(C)SC4)cc1` here?
A: 0.39% (inactive)

Q: Which inhibition [1] does the source give for `CCN1C(=O)/C(=C/c2cn(-c3ccccc3)nc2-c2cccnc2)SC1=S` here?
A: 0.65% (inactive)

Q: Which inhibition [1] does the source give for `CC1CCc2nc(NC(=O)Cc3cccs3)sc2C1` (stereo not drawn) here?
A: 4.77% (inactive)

Q: With `O=C(COc1ccccc1)Nc1nc2c(s1)CCCC2` as the molecule, how does the inhibition [1] read?
A: 3.03% (inactive)

Q: For `COc1ccc(OCC(=O)Nc2nc3c(s2)CCCC3)cc1`, which inhibition [1] is on record?
A: 5.92% (inactive)

Q: Which inhibition [1] does the source give for `O=C(CCCc1cccs1)Nc1nc2c(s1)CCCC2` here?
A: 5.78% (inactive)

Q: With `CCOC1CCCC(n2cnc3c(=S)nc[nH]c32)O1` (stereo not drawn) as the molecule, how does the inhibition [1] read?
A: 2.72% (inactive)

Q: With `CCCC(=O)Nc1ccc(NC(=O)c2cccc(OC)c2)cn1` as the molecule, how does the inhibition [1] read?
A: 0.41% (inactive)

Q: With `COc1ccccc1CCC(=O)OCC(=O)NC1CC1` as the molecule, how does the inhibition [1] read?
A: 2.29% (inactive)

Q: With `CCN(CC)S(=O)(=O)c1ccc(C2=NOC3(C2)N(C)c2ccccc2C3(C)C)cc1` (stereo not drawn) as the molecule, how does the inhibition [1] read?
A: 8.77% (inactive)

Q: With `CC1=NOC2(C1)N(C)c1ccccc1C2(C)C` (stereo not drawn) as the molecule, how does the inhibition [1] read?
A: 0.08% (inactive)

Q: With `CCn1c(SCC(=O)OC)nnc1-c1ccncc1` as the molecule, how does the inhibition [1] read?
A: 0.14% (inactive)

Q: For `COc1cccc(CC(=O)OCC(=O)NC(C)c2ccc(F)cc2)c1` (stereo not drawn), which inhibition [1] is on record?
A: 4.67% (inactive)

Q: Which inhibition [1] does the source give for `Cc1cc(-c2nnc(SCCC(=O)Nc3ccccc3)o2)no1` here?
A: 0.79% (inactive)

Q: Which inhibition [1] does the source give for `O=C(CSc1nnnn1C1CC1)Nc1ccc(S(=O)(=O)N2CCOCC2)cc1` here?
A: 1.19% (inactive)

Q: With `CN(C)c1ccc(/C=C/c2c([N+](=O)[O-])c(=O)n(C)c(=O)n2C)cc1` as the molecule, how does the inhibition [1] read?
A: 0.74% (inactive)

Q: With `COc1ccc(/C=C/c2c([N+](=O)[O-])c(=O)n(C)c(=O)n2C)cc1` as the molecule, how does the inhibition [1] read?
A: 0.41% (inactive)

Q: Which inhibition [1] does the source give for `Cc1ccc(S(=O)(=O)Nc2cccc(C(=O)N3CCOCC3)c2)cc1` here?
A: inactive

Q: What does the source list for `Cc1cc(C)cc(NC(=O)CSc2nc3ccccc3nc2N2CCCCC2)c1`?
A: inhibition (stronger effect = higher value): 3.44% (inactive); inhibition [2]: 1.42%

Q: Which inhibition (stronger effect = higher value) does the source give for `Cc1cc(C)cc(NC(=O)CSc2nc3ccccc3nc2N2CCCC2)c1` here?
A: 4.9% (inactive)

Q: And the inhibition [2]?
A: 0.985%

Q: Which inhibition [1] does the source give for `CCc1ccc(C(C(=O)NC2CCCC2)N(C(=O)c2csnn2)C2CC2)cc1` (stereo not drawn) here?
A: 0.43% (inactive)

Q: With `CCN(CC)S(=O)(=O)c1ccc(OC)c(NS(=O)(=O)c2ccc(F)cc2)c1` as the molecule, how does the inhibition [1] read?
A: inactive
